Screen size: about 140,000 compounds; about 1,700 (1.2%) were called active. Many of the other results were omitted from the sample, so actives are more common in it than they were. Unmarked numbers belong to inactive results.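 Rule for the calls: active = viability at or below a set limit, 4 SD under the median of all tested compounds (cut at about 3.7% in these data); inactive = the rest.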
test: viability loss in PTEN-deleted colon tumor cells – cell-based, HCT116, CellTiter-Glo, primary screen (AID 827); settings: HCT116 PTEN-null viability, 60 h, at 10 µM, active compounds read low;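 note: PTEN knockout HCT116 line with beta catenin targeted HCT116 as companion control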

Compound	viability
CN(C)c1ccc(/C=C2\CC3C4CC=C5CC(O)CCC5(C)C4CCC3(C)C2=O)cc1 (stereo not given)	2.86% (active)
O=c1[nH]c(=S)n(C2CC2)c(O)c1/C=N/N1CCOCC1	95.3%
Cc1cccc(-n2c(O)c(/C=N/N3CCOCC3)c(=O)[nH]c2=S)c1	108%
CCCCC(=O)N/N=C/c1c(O)n(CC)c(=S)n(CC)c1=O	11.8%
CN(C)CC1CCCCC1OC(=O)c1ccc(Cl)c(Cl)c1 (stereo not given)	82.2%

Reference: PubChem BioAssay AID827 (SRMLSC, 2007)
